Compound activity deposited in PubChem BioAssay by National Center for Advancing Translational Sciences (NCATS).
ELG1 DNA repair = blocks ELG1-dependent DNA repair in HEK293T cells. 330,000 compounds, 2.3% hits. HEK293T ELG1-luciferase reporter, luminescence, 16 h; DNA damage induced by 5-fluorouridine. Potency, µM (top dose mostly 46.1 µM), actives largely listed as inhibitors; further: nearly all actives have a fitted effect of over 55% in size
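Luminescence from the luciferase reporter, measured 30 min after ONE-Glo reagent at room temperature, was the read-out. Beforehand, 2,000 cells per well were exposed for 16 hr at 37 °C to 5-fluorouridine together with compound or vehicle.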
Nrf2 ARE act = activators of Nrf2 (ARE) signaling. AREc32 ARE-luciferase reporter (MCF7-derived line), luminescence, 24 h. Potency, µM (top dose mostly 46.1 µM), most hits filed as activators. 410,000 compounds, 0.31% hits; further: nearly all actives have a fitted effect of over 65% in size
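Luciferase luminescence (Steady-Glo, 30 min at room temperature) served as the read-out of ARE activation in AREc32 cells treated with compounds for 24 hr at 37 deg C.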
Nrf2 block = inhibitors of Nrf2 signaling. A549 ARE-Fluc reporter, luciferase luminescence, 18-24 h. Potency, µM (doses to about 46 µM), usual class: inhibitors. AID 504444. 360,000 compounds, 2.1% hits; further: nearly all actives have a fitted effect of over 60% in size
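Cells were seeded and rested 2 h, then exposed to compounds for 18-24 h. CellTiter-Fluor was read first as a viability measure. BugLite was added 15 min before the final luminescent read of ARE-luciferase activity in A549 cells.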
A549 viability = counter-screen for Nrf2 inhibitors: cytotoxicity in A549 cells; A549 ARE-Fluc cells, CellTiter-Fluor viability, 18-24 h; 390,000 compounds, 0.16% hits; Potency, µM (highest dose often 46 µM), actives largely listed as inhibitors
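Cytotoxicity counterscreen: CellTiter-Fluor fluorescence was measured in A549 ARE_Fluc cells after 18-24 h of compound exposure in a concentration series. The subsequent BugLite luminescent read reports ARE-luciferase activity.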
Of the large screens only hits and unclear results are named; the others gave an inactive call. This is a sample that favours compounds with a hit; in the whole collection about 3.7% have one here. The call rests on the fitted dose curve; in most records, active means well fitted curve in the direction sought with a large enough effect; inconclusive means small, poorly fitted or top-dose-only effect, or another doubt; inactive means no such curve, though single readings can be large; an effect the other way counts as inactive or inconclusive.

COc1ccc(-c2oc3ccc(N4CCOCC4)cc3c2C#CCO)cc1	Nrf2 block 18µM (no result: ELG1 DNA repair)
CCOC(=O)N1CCN(C(=O)c2ccc3nc(N4CCCCC4)sc3c2)CC1	none
COc1ccc(C(=O)NCCn2cc(SCC(=O)Nc3nnc(C)s3)c3ccccc32)cc1	Nrf2 block 10µM (no result: ELG1 DNA repair)
CCC(C)C(NC(=O)OC(C)(C)C)C(=O)NC(C)C(N)=O (stereo not drawn)	none
O=C(CCCN1C(=O)/C(=C/c2cccc(Br)c2)SC1=S)Nc1cccnc1	ELG1 DNA repair 9.2µM, Nrf2 ARE act inconclusive, Nrf2 block inconclusive, A549 viability inconclusive
Cc1ccc(NC(=O)c2cc(C)nc3ccccc23)cc1	none
Fc1cccc(Cl)c1CNc1n[nH]c(-c2ccco2)n1	Nrf2 ARE act inconclusive, Nrf2 block inconclusive (no result: ELG1 DNA repair)
CC1C/C(=C/c2ccccn2)C(=O)/C(=C/c2ccccn2)C1 (stereo not drawn)	ELG1 DNA repair 4.6µM, Nrf2 block 16µM, A549 viability inconclusive
CC1CCN(C(=O)CCC(=O)N2CC(C)Oc3ccccc32)CC1 (stereo not drawn)	none
Cc1cccc(C)c1OCC(O)CN1CCC(CN2C(=O)c3cccc4cccc(c34)C2=O)CC1 (stereo not drawn)	ELG1 DNA repair 23.1µM, A549 viability inconclusive
CCc1ccc(OCC(=O)O/N=C(\N)c2ccncc2)cc1	ELG1 DNA repair inconclusive
C=CCn1c(N)c(C(=O)NCC2CCCO2)c2nc3ccccc3nc21 (stereo not drawn)	ELG1 DNA repair 10.3µM, A549 viability inconclusive
COc1cccc(Cn2c(=O)n(-c3cc(C)cc(C)c3)c(=O)c3oc4ccccc4c32)c1	none (no result: ELG1 DNA repair)
COc1ccc(C2=Nc3ccccc3OC2)cc1	ELG1 DNA repair inconclusive, Nrf2 ARE act 11µM, Nrf2 block inconclusive
O=C1CN(N=Cc2ccco2)C(=O)N1	none (no result: ELG1 DNA repair)
N/C(=N\OC(=O)c1cccs1)c1ccccc1	ELG1 DNA repair inconclusive, Nrf2 ARE act 10µM, Nrf2 block inconclusive
COCCNc1nc(NCCOc2ccccc2)c2sc(-c3ccccc3)cc2n1	none (no result: ELG1 DNA repair, Nrf2 block, A549 viability)
CCOc1nc(C#N)nc(N2CCCCC2)n1	ELG1 DNA repair inconclusive, Nrf2 block 16µM
CCOC(=O)N1CCN(C(=O)CSc2ncnc3sccc23)CC1	none
CC1(c2nnc(-c3ccccc3)o2)CC(c2c(Cl)cccc2Cl)=NO1 (stereo not drawn)	Nrf2 block 23.1µM (no result: ELG1 DNA repair)
COC(=O)[C@@H]1CC[C@H](C)[C@@H](c2ccc(C)cc2)N1C(=O)c1ccc(/C=N/O[C@@H](C)c2cn([C@H](CO)Cc3ccccc3)nn2)cc1	ELG1 DNA repair 15µM (no result: Nrf2 ARE act, Nrf2 block, A549 viability)
Cc1cn(-c2ccccc2)c(C)c1/C=N\Nc1nc(N2CCOCC2)nc(N2CCOCC2)n1	ELG1 DNA repair 8.2µM
O=C(CCCSc1nc2ccccc2[nH]1)N1CCN(c2ccccc2)CC1	ELG1 DNA repair 23µM, Nrf2 block inconclusive (no result: A549 viability)
O=C1c2cccc3c([N+](=O)[O-])ccc(c23)C(=O)N1c1ccccn1	ELG1 DNA repair inconclusive, Nrf2 block inconclusive
CCOc1ccc(CNC(=O)C2CCN(C(=O)N3CC(CC)Oc4ccc(C)cc43)CC2)cc1OC (stereo not drawn)	none (no result: ELG1 DNA repair)
Cc1[nH]n(-c2ccccc2)c(=O)c1/C=N/NC(=O)c1cccc([N+](=O)[O-])c1	none
COc1ccc2cc3c(N)nn(C(=O)c4ccc(F)cc4Cl)c3nc2c1	Nrf2 block inconclusive (no result: ELG1 DNA repair)
COC(=O)CCCN1C(=O)c2cccc3cccc(c23)C1=O	Nrf2 ARE act 13µM
O=C(Nc1ccc(N2CCN(C(=O)c3ccccc3)CC2)cc1)c1ccc2c(c1)OCO2	ELG1 DNA repair inconclusive, Nrf2 block inconclusive
CCCCN1C(=O)C(CC(=O)NCCN2CCOCC2)CC(C(=O)N(CC)CC)=C1C (stereo not drawn)	none (no result: ELG1 DNA repair, Nrf2 block, A549 viability)
Cc1cc(C)nc(NCCCc2ccccc2)n1	none
N/C(=N\OC(=O)c1cccc(Br)c1)c1ccc(Br)cc1	ELG1 DNA repair inconclusive, Nrf2 ARE act inconclusive
CCOC(=O)Nc1ccc2c(CN3CCN(S(=O)(=O)c4ccccc4F)CC3)cc(=O)oc2c1	ELG1 DNA repair 6.5µM
O=C1c2ccccc2NC(c2ccccc2OCc2ccccc2)N1Cc1ccco1 (stereo not drawn)	Nrf2 block inconclusive (no result: ELG1 DNA repair, Nrf2 ARE act)
COc1ccc(-c2cc(C(=O)N3CCN(c4ncccn4)CC3)c3ccccc3n2)cc1OC	ELG1 DNA repair 6.51µM
